These results are taken from PubChem BioAssay.

The structures appear in SMILES notation. Active and inactive are the calls of the source.

The nature of experiment [1]: small molecules captured by biotinylated probe aFSTL3 – biochemical, small-molecule microarray, fluorescence 635/667, stem cell growth factor project, primary screen (AID 1064).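 Also: measures binding of the biotinylated anti-FSTL3 antibody to printed compounds.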 As to conditions: higher = more signal.
The nature of experiment [2]: binders from COS7 lysate, DM2A8 probe, primary screen, torsin A project, cell lysate, small-molecule microarray, fluorescence 635/667 (AID 1065). Conditions: higher = more signal, COS7 lysate expressing mutant human TOR1A.
A short description of experiment [3]: small molecules captured by biotinylated probe aFGF2 – biochemical, small-molecule microarray, fluorescence 635/667, stem cell growth factor project, primary screen (AID 1067).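 Also: measures binding of biotinylated aFGF2 protein to printed compounds on slides; z-score merges feature fluorescence and signal-to-noise across triplicate slides.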 As to conditions: higher = more signal.
Experiment [4] is described as follows: small molecules captured by biotinylated probe aFGF10 – biochemical, small-molecule microarray, fluorescence 635/667, stem cell growth factor project, primary screen (AID 1071).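 Also: score merges 667 nm spot intensity and signal to noise from triplicate slides.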 Conditions: higher = more signal.
Experiment [5] concerns the target Neurogenic locus notch homolog protein 2 (Homo sapiens) (UniProt Q04721). Nature of the experiment: small molecules binding Notch2 protein – biochemical, small-molecule microarray, 635 nm fluorescence, stem cell growth factors, primary screen (AID 1073). Conditions: higher = more signal.
The target of experiment [6] is Pro-neuregulin-1, membrane-bound isoform (Homo sapiens) (UniProt Q02297). Nature of the experiment: small molecules binding neuregulin-1 protein – biochemical, small-molecule microarray, fluorescence 635/667, psychiatric disease protein project, primary screen (AID 1075).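 Also: score combines 667 nm spot fluorescence with signal to noise.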 As to conditions: NRG1 binding, 635 nm fluorescence, higher = more signal.
The subject of experiment [7] is Neuregulin-1 EGF-like domain. Nature of the experiment: small molecules binding NRG1 EGF domain – biochemical, small-molecule microarray, 635 nm fluorescence, primary screen (AID 1081).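 Also: binding of the protein to compounds printed on small-molecule microarray slides.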 As to conditions: higher = more signal.
Experiment [8] in a line: FRG1 expression reporter modulators in myotubes – cell-based, C2C12 myotubes, firefly/Renilla luciferase, luminescence, FRG1 inhibition for FSHD, primary screen (AID 1084). Conditions: FRG1 promoter luciferase, higher = more signal, called active from +8 up or from −8 down.
Experiment [9] in a line: small molecules captured by biotinylated probe aFST – biochemical, small-molecule microarray, fluorescence 635/667, stem cell growth factor project, primary screen (AID 1086).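 Also: score merges 667 nm fluorescence with signal-to-noise of each printed compound spot.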 As to conditions: higher = more signal.
Experiment [10] can be described thus: binders of probe aHhip on microarray, primary screen, stem cell growth factor project, biochemical, small-molecule microarray, fluorescence 635/667 (AID 1087).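 Also: score merges spot fluorescence at 667nm with spot signal to noise ratio.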 As to conditions: higher = more signal.

Pro-neuregulin-1, membrane-bound isoform (Homo sapiens), sequence (Q02297 whole entry, looked up, the tested form may be a part, canonical isoform): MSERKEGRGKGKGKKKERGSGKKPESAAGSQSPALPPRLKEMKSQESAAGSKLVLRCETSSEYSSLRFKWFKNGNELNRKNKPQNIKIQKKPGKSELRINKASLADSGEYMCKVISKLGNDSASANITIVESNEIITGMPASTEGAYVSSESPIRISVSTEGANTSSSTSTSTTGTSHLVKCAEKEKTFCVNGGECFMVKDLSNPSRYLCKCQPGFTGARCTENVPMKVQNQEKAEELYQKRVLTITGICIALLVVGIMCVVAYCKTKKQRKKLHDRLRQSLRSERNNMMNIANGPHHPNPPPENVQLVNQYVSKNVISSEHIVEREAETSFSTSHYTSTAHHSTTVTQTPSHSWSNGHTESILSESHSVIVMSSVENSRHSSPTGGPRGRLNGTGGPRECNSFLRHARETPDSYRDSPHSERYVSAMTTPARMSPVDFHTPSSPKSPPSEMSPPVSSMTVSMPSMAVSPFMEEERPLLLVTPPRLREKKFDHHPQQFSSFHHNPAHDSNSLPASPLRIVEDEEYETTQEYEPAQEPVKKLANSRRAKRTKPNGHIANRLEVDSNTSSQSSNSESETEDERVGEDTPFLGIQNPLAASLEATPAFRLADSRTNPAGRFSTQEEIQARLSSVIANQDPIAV
Neurogenic locus notch homolog protein 2 (Homo sapiens), sequence (Q04721 whole entry, looked up, canonical isoform): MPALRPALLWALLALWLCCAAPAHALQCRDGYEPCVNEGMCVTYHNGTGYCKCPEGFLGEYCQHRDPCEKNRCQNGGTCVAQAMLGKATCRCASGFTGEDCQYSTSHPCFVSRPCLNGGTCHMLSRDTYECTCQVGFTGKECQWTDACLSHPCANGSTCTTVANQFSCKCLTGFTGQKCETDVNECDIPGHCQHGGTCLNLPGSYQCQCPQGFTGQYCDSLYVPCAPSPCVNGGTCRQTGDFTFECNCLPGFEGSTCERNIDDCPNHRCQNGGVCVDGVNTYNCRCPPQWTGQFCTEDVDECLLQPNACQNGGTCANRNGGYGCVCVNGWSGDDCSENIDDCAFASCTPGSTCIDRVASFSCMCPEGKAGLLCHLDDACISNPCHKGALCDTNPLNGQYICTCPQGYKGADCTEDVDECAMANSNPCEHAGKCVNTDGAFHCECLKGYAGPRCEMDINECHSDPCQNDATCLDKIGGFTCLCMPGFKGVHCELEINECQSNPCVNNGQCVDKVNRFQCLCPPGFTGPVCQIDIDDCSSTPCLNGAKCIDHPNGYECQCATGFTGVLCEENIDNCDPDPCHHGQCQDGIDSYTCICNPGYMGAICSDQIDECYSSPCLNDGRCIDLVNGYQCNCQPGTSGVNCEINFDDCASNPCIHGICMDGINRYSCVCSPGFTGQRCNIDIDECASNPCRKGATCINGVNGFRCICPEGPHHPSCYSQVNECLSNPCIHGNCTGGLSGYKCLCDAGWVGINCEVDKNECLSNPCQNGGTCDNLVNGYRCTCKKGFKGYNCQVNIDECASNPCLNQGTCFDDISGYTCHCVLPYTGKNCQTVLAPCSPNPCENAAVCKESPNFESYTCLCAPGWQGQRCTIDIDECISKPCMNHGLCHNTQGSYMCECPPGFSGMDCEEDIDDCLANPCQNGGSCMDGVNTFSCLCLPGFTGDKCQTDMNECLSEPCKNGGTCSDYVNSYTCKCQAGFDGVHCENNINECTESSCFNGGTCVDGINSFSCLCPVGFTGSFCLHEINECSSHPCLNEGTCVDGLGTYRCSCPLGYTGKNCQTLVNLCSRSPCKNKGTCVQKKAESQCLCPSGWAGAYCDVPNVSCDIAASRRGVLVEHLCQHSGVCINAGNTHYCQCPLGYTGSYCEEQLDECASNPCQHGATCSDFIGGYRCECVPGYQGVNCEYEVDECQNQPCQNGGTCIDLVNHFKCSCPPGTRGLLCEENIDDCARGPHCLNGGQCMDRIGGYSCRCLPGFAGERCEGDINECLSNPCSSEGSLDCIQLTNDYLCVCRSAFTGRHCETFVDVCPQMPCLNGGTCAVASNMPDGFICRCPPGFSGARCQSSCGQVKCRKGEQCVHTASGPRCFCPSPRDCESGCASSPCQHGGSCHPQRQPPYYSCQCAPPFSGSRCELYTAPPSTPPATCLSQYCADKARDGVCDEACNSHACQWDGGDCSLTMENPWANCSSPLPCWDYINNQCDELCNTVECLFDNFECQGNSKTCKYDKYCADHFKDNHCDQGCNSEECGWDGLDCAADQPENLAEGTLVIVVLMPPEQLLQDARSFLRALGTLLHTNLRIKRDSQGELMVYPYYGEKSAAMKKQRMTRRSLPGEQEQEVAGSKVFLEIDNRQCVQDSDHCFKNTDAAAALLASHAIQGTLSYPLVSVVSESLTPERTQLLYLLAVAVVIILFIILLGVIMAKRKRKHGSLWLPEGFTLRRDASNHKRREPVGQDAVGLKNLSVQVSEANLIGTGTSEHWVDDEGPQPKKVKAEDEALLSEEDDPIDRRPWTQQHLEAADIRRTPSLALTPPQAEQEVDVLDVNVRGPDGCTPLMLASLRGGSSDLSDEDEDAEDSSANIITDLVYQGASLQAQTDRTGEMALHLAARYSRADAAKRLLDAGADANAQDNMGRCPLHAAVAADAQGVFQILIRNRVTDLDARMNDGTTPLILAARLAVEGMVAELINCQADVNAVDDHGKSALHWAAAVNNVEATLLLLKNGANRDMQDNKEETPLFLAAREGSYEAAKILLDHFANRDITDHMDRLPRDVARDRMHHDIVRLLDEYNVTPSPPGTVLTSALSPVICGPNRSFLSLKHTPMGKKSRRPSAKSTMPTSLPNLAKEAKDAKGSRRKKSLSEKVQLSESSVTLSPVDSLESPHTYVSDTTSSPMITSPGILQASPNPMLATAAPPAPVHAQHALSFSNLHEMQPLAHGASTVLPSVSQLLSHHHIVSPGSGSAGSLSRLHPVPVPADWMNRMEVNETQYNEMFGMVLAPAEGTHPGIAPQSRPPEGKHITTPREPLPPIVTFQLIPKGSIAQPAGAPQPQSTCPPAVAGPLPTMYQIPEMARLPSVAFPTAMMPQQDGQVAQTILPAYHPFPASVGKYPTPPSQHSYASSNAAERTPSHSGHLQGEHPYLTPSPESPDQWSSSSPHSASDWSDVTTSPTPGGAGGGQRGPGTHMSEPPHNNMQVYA

Regarding `CCOC(=O)C[C@H]1[C@H](OC(=O)Cc2ccc3c(c2)OCO3)[C@@H](NC(=O)C2CCCCC2)c2cc(OCCCO)ccc2N1C(=O)c1ccccc1`, the composite z-score was 0.0113 in experiment [1]; -0.155 in experiment [2]; -0.112 in [3]; 0.117 in experiment [4]; 0.0925 in experiment [5]; -0.127 in experiment [6]. The composite z-score in experiment [7] was 0.65; in experiment [9] it was -0.0611; in [10] it was -0.0994. Further, the z-score in experiment [8] was -1.14 (inactive).

For the compound `N[C@@H](Cc1ccccc1)C(=O)NCc1cn(Cc2ccccc2)nn1`, the composite z-score in [1] was 0.231; in [2], 0.595; in experiment [3], -0.0465; in experiment [4] it was 0.157; in [5], 0.108; in experiment [6], -0.191. Moreover, the composite z-score is 1.04 in experiment [7], 0.145 in experiment [9] and -0.0296 in experiment [10]. Besides, the z-score in experiment [8] was 0.46 (inactive).

For the compound `CO[C@H]1O[C@H](CO)[C@@H](OC(=O)CCc2ccccc2)[C@@H]2OC(=O)[C@@H](Cc3ccccc3)C/C=C/C[C@H](Cc3ccccc3)C(=O)O[C@@H]12`, the composite z-score in experiment [1] was -0.0519; in experiment [2], 0.595; in experiment [3], -0.0962; in experiment [4] it was 0.242; in experiment [5], 0.185; in experiment [6], 0.438. Further, the figures for the composite z-score in experiment [7], in experiment [9] and in experiment [10] were 0.756, 0.671 and 0.0854, respectively. For the same compound, the z-score in [8] was 0.248 (inactive).

As for `COc1cc2c(cc1O)C(C1CC1)N(Cc1cccc(OC(F)(F)F)c1)CC2` (stereo not given), the composite z-score in experiment [1] was -0.119; in experiment [2], 0.257; in [3] it was -0.101; in [4], 0.248; in experiment [5], -0.725; in experiment [6] it was 1.39. For the same compound, the composite z-score in experiment [7] was 0.857; in [9] it was -0.182; in [10] it was 0.132. In addition, in experiment [8], the z-score is 0.329 (inactive).

Consider `COC(=O)[C@@]1(Cc2ccc(F)cc2)[C@H]2c3cc(C(=O)N4CCCC4)n(CCc4c[nH]c5ccccc45)c3C[C@H]2CN1C(=O)c1ccccc1`, for which the composite z-score stood at 0.484 in [1]; 0.246 in [2]; 0.0869 in [3]; 0.439 in experiment [4]; 1.62 in experiment [5]; 2.06 in experiment [6]. Moreover, the results for the composite z-score in experiment [7], in experiment [9] and in [10] were 1.22, 1.05 and 0.245, respectively. Also, the z-score in experiment [8] was -2.21 (inactive).

Turning to `CC1=C2[C@@H](CCc3ccccc3)OB(O)C[C@@H]2[C@@H]2C(=O)N(Cc3ccccc3)C(=O)[C@@H]2C1`, the composite z-score was -0.575 in [1]; -0.0096 in [2]; -0.155 in experiment [3]; 0.0928 in experiment [4]; 0.529 in [5]; 0.0808 in experiment [6]. The composite z-score in experiment [7] is 1.02; in [9], 0.0584; in experiment [10], -0.0618. In addition, in experiment [8], the z-score was -0.0949 (inactive).

As for `CCOC(=O)C[C@H]1[C@H](OC(=O)c2ccc(C(=O)c3ccccc3)cc2)[C@@H](NC(=O)CC(C)C)c2cc(OCCCO)ccc2N1C(=O)c1ccccc1`, the composite z-score in experiment [1] was -0.399; in experiment [2], 0.275; in experiment [3], -0.0266; in experiment [4] it was 0.542; in [5], 1.2; in experiment [6] it was 0.807. Besides, the results for the composite z-score in experiment [7], in experiment [9] and in experiment [10] were 0.996, 0.766 and 0.0129, respectively. For the same compound, the z-score in experiment [8] was -0.16 (inactive).

For the compound `O=C1C2C=CC(C(O)c3ccco3)N(Nc3ccccc3F)C2C(=O)N1c1ccccc1` (stereo not given), the composite z-score in experiment [1] was -0.111; in experiment [2] it was -0.501; in experiment [3], 0.134; in experiment [4] it was 0.458; in experiment [5] it was 1.02; in experiment [6] it was 1.32. Also, the figures for the composite z-score in experiment [7], in experiment [9] and in experiment [10] were 0.894, 0.931 and -0.173, respectively. The z-score in experiment [8] is 0.793 (inactive).

On to `O=c1cccc(-c2ccc([N+](=O)[O-])cc2)o1`, for which the composite z-score in [1] is -0.164; in experiment [2] it was -0.0642; in experiment [3], 0.0008; in experiment [4], 0.287; in [5], 0.698; in experiment [6], -0.283. Further, the composite z-score in experiment [7] was 0.348; in experiment [9], -0.192; in experiment [10], -0.0263. For the same compound, the z-score in [8] was -0.0029 (inactive).

`C=CCOC(=O)[C@@H]1[C@H]2C(=O)O[C@H](c3ccccc3)[C@H](c3ccccc3)N2[C@H](c2ccc(OCCOC(=O)[C@@H]3C[C@@H]4C(=O)N[C@@H](CCCC[N+](C)(C)C)C(=O)N4[C@@H]3c3ccc(O)cc3)cc2)[C@@]12C(=O)Nc1ccc(I)cc12`: the composite z-score in experiment [1] is -0.106; in experiment [2], 0.956; in experiment [3], -0.0005; in experiment [4] it was 0.884; in [5] it was 0.617; in experiment [6], 1.2. Further, the composite z-score in experiment [7] is 1.38; in experiment [9], -0.0446; in experiment [10], -0.16. The z-score in experiment [8] was 3.51 (inactive).

As to `[N-]=[N+]=Nc1ccccc1C[C@]1(C(=O)O)COC(c2ccc(OCCCO)cc2)=N1`, the composite z-score was 0.326 in [1]; -1.1 in experiment [2]; -0.11 in experiment [3]; 0.518 in [4]; 0.194 in experiment [5]; 0.614 in [6]. Also, the composite z-score in experiment [7] was 1.19; in experiment [9] it was 0.205; in [10], 0.419. Further, the z-score in [8] is 5.78 (inactive).

For `CCOC(=O)C1=CC[C@@H](c2ccccc2F)N(S(=O)(=O)c2ccc(C)cc2)[C@H]1c1ccccc1`, the composite z-score in experiment [1] is -0.419; in experiment [2], -0.0956; in experiment [3] it was -0.0253; in experiment [4] it was 0.765; in experiment [5] it was 1.46; in [6], 0.65. The composite z-score is 0.677 in [7], 0.789 in experiment [9] and -0.11 in [10]. Further, the z-score in experiment [8] is -3.46 (inactive).

`NC(=O)NCC#Cc1ccc2c(c1)[C@]1(C(=O)N2)[C@H](C(=O)N2CCN(c3ncccn3)CC2)[C@H]2C(=O)O[C@H](c3ccccc3)[C@H](c3ccccc3)N2[C@@H]1c1ccc(O)cc1`: the composite z-score in experiment [1] is -0.141; in experiment [2], 0.143; in experiment [3] it was -0.0328; in experiment [4] it was 0.861; in [5], 1.17; in experiment [6], 0.575. For the same compound, the composite z-score in experiment [7] came to 0.664; in [9], 1.1; in experiment [10], 0.141. The z-score in experiment [8] was 0.234 (inactive).

Turning to `CC1CC/C=C\[C@H]2OC34C=CCN(c5ccc(Cl)cc5)C(=O)[C@H]3N(C(C)CO)C(=O)[C@]4(C)C2C(=O)O1` (stereo not given in full), the composite z-score in [1] is 0.0528; in [2], -0.591; in experiment [3] it was -0.143; in experiment [4] it was -0.172; in [5], -0.807; in experiment [6], -0.154. Also, the composite z-score in [7] is 0.886; in experiment [9] it was -0.732; in [10], -0.0618. Further, in experiment [8], the z-score is 0.242 (inactive).

In the case of `COc1cc(NN2C(C(O)c3ccc(N(C)C)cc3)C=CC3C(=O)N(c4ccccc4)C(=O)C32)cc(OC)c1OC` (stereo not given), the composite z-score in experiment [1] stood at 0.817; in experiment [2], 0.0214; in experiment [3], 0.107; in experiment [4], 0.396; in [5], 1.18; in experiment [6] it was 0.465. Besides, the figures for the composite z-score in experiment [7], in experiment [9] and in [10] were 1.13, 0.588 and -0.0618, respectively. Also, the z-score in [8] was 1.44 (inactive).

For `CO[C@H]1O[C@H](CO)[C@@H](OC(=O)Nc2ccc(Br)cc2)[C@@H]2OC(=O)[C@@H](Cc3ccccc3)C/C=C/C[C@H](Cc3ccccc3)C(=O)O[C@@H]12`, the composite z-score in [1] is -0.159; in experiment [2] it was 1.01; in experiment [3], -0.07; in experiment [4] it was 0.79; in experiment [5], 1.15; in experiment [6] it was 1.25. Further, the figures for the composite z-score in [7], in experiment [9] and in experiment [10] were 1.09, 0.0279 and -0.0645, respectively. Besides, the z-score in experiment [8] was 0.147 (inactive).

As for `O=C(NCCN1CCOCC1)[C@@H]1c2ccccc2C(=O)N(Cc2ccccc2Cl)[C@H]1c1ccc(CO)cc1`, the composite z-score was -0.138 in experiment [1]; -0.483 in experiment [2]; -0.15 in experiment [3]; -0.758 in [4]; -0.922 in [5]; 0.923 in experiment [6]. For the same compound, the composite z-score is 1.32 in [7], 0.263 in [9] and -0.391 in [10]. Also, the z-score in experiment [8] was -2.41 (inactive).
